Assay outcomes (PubChem)
A selection: hits, their analogues and other compounds. The true share with any hit is near 2.9%.
HSF1 activator: increases HSF-1 driven luciferase reporter signal. NIH3T3-HGL HSF-1 luciferase reporter, MG132, 8 h; 100% = twice DMSO control signal. 300,000 compounds, 1.7% hits. activation, % at 9 µM;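 active means mean replicate activation of at least 50% with a set share of replicates each reaching 50%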;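 further: 0% = median of the neutral control wells and 100% = twice that signal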
S1P3 antagonist: blocks the human S1P3 receptor. CHO S1P3 NFAT-BLA reporter, FRET fluorescence, antagonist mode. inhibition, % at 4.98 µM. 170,000 compounds, 0.27% hits. AID 485;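 active means inhibition above the plate cutoff, the mean inhibition of test wells on that plate plus 3 SD, cut at about 28% in these data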;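 further: cells challenged with S1P at its EC80 of 0.8 µM; blue over green emission ratio from cleaved BLA substrate after 4 h stimulation; 0% = S1P-stimulated wells and 100% = unstimulated DMSO-only wells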
Target sequence (Q99500 whole entry, looked up): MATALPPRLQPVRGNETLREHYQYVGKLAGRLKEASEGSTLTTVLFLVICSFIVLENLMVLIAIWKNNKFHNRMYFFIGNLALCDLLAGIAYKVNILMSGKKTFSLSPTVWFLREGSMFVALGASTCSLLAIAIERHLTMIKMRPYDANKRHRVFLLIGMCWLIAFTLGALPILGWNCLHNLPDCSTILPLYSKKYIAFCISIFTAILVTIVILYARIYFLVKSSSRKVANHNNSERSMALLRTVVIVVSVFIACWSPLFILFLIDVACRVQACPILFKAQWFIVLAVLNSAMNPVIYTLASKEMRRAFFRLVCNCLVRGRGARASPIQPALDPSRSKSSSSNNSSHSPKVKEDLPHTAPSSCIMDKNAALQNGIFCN
HSF1 inhib: HSF1 inhibition | NIH3T3-HGL HSE-luciferase, MG132-induced, luminescence 8 h; stronger effect = lower value | activity change, negative = inhibition, % at 7.5 µM (by protocol) | 300,000 compounds, 0.77% hits;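 active means more than half of replicate wells show activity change below -50%, luminescence cut by over half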;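 further: luciferase reports HSF-1 transcriptional activity via heat shock element; 0% = median of DMSO wells and -100% = zero luminescence signal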
S1P4 agonist: agonists of human S1P4 receptor; S1P4-expressing cell line, agonist reporter assay; AID 1509; activation, % at 4.98 µM; O95977; 220,000 compounds, 0.35% hits; in the data active means activation above about 11%;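 further: 0% = DMSO vehicle and 100% = reference agonist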
S1P4 antag: antagonists of human S1P4 receptor. O95977. S1P4-expressing cells, antagonist mode, reporter read-out. inhibition, % at 4.98 µM. 220,000 compounds, 0.26% hits. AID 1510; in the data active means inhibition above about 29%;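 further: 0% = wells stimulated with agonist and 100% = vehicle wells without agonist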
Hsp70 activator: switches on Hsp70 transcription; HeLa Hsp70 promoter luciferase reporter, luminescence; scaled: vehicle 0, proteasome-inhibitor control 100%; activation, % at 10 µM; 200,000 compounds, 0.04% hits; AID 1203;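 active means activation above the mean across all tested compounds plus 3 SD, cutoff set per campaign, cut at about 5.5% in these data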;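 further: 100% = MG132 at 30 µM as the positive control and 0% = DMSO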
An asterisk follows results filed as active; u = inconclusive; x = no result shown.

SMILES	HSF1 activator	S1P3 antagonist	HSF1 inhib	S1P4 agonist	S1P4 antag	Hsp70 activator
Cc1cc(C(=O)COC(=O)c2ccccc2O)c(C)n1Cc1cccs1	-90.4	x	-89.7*	-2.4	0.2	-0.7
CC(C)c1nnc(NC(=O)CCC(=O)NC2CC2)s1	-3.4	x	-3.9	x	x	x
Cc1ccccc1/[N+]([O-])=C/c1cccs1	94.7*	-9.5	50.2	0.3	-19.5	0.0
Cc1ccc(S(=O)(=O)NCC(=O)NCC2CCCCC2)cc1C	9.6	x	-0.3	x	x	x
CC(C)CCNC(=O)CSc1nc2ccsc2c(=O)n1NC(=O)c1ccccc1	-9.1	x	-7.8	0.1	-6.3	-0.1
c1ccc(OCCCCn2cnc3ccccc32)cc1	9.9	-33.3	7.8	-0.9	-28.4	-0.2
CCOC(=O)c1c(C)n(-c2ccc(C)cc2)c2ccc(OCC(O)CN3CCN(C)CC3)cc12 (stereo not given)	x	0.8	x	-0.2	-19.0	0.0
C/C(=N\NC(=O)c1nnn(-c2nonc2N)c1C(C)C)c1ccncc1	-58.0	x	-50.6*	x	x	x
CC(CCc1ccccc1)NC(=O)COC(=O)c1ccc(S(C)(=O)=O)c([N+](=O)[O-])c1 (stereo not given)	-78.4	-11.9	-79.4*	0.3	15.5	-0.2
O=C1CC(N(O)C2CC(=O)N(Cc3ccccc3)C2=O)C(=O)N1Cc1ccccc1 (stereo not given)	56.8*	x	15.5	0.5	-5.4	-0.1
N/C(Cc1nc(-c2ccc(F)cc2)cs1)=N\O	22.7	-9.0	6.9	-0.4	13.9	x
O=C1C(Cc2ccccc2)Nc2ncnc(N3CCN(c4ccccc4)CC3)c2N1Cc1ccccc1 (stereo not given)	-74.7	x	-66.9*	x	x	x
Cc1nc(CN(C)C(=O)c2cc(COc3ccc4ncccc4c3)on2)cs1	-7.1	5.4	-1.2	1.5	-22.9	0.2
Cc1ccc2cc(CN(Cc3ccco3)C(=S)NCC3CCCO3)c(=O)[nH]c2c1 (stereo not given)	38.4	-2.2	21.7	1.7	-14.6	0.0
COc1cc2c(cc1OC)CN(Cc1cc(=O)oc3cc(C)c(C)cc13)CC2	33.3	5.0	3.6	0.2	-6.4	-0.4
Cc1ccc2oc(C(F)(F)C(F)F)cc(=O)c2c1	-28.5	-6.5	-13.6	0.7	-1.1	x
Cc1cccc(S(=O)(=O)NCCC(=O)OC(C)C(=O)NC(=O)NC2CCCCC2)c1 (stereo not given)	52.9*	-19.3	21.2	-0.7	-1.1	-0.1
Cc1cc(N2CCN(C)CC2)nc2ccc(NC(=O)c3cccnc3Cl)cc12	-68.4	x	-58.9*	-3.6	9.9	-0.2
CCc1cccc(CC)c1NC(=O)COC(=O)CC1c2ccccc2CCN1S(=O)(=O)c1ccccc1 (stereo not given)	5.7	-2.5	5.4	2.4	-3.3	-0.3
O=C(NCCc1ccc(Cl)cc1)c1n[nH]c2ccccc12	x	-10.4	x	1.8	-25.3	0.0
O=C(COC(=O)/C=C/C(=O)OCC(=O)Nc1ccccc1F)Nc1ccccc1F	66.2*	-0.5	53.4	1.9	12.6	x
O=S(=O)(c1cccc(-c2nnc(SCc3nc4ccccc4s3)o2)c1)N1CCOCC1	53.7*	9.3	53.9	-3.3	-9.2	-0.3
COc1ccc(OCCOC(=O)c2cccs2)cc1	63.5*	5.7	18.0	2.6	-0.7	0.4
CCCn1c2ccccc2c2cnn(CC(=O)N3CCOCC3)c(=O)c21	-6.9	x	0.9	x	x	x
O=C(CN1c2ccccc2Sc2ccccc21)NNC(=S)Nc1ccc(Cl)cc1Cl	-10.5	x	-7.4	-0.9	-7.1	-0.4
SMILES	HSF1 activator	S1P3 antagonist	HSF1 inhib	S1P4 agonist	S1P4 antag	Hsp70 activator
Nc1cccn2c(-c3ccc(Cl)c(Cl)c3)cnc12	70.0*	-9.4	22.8	0.2	-17.9	0.2
Cc1ccc2c(CC(=O)Nc3sccc3C(N)=O)coc2c1	83.7*	-10.2	54.7	1.1	-1.1	-0.2
c1cc(CNc2ccc3c(c2)OCCO3)ccn1	-79.9	-5.7	-77.8*	-3.4	13.1	3.0
CCCN(CCC)c1nc(N)c(C#N)c(CC#N)c1C#N	115.0*	x	79.3	0.0	-6.0	-0.5
Cc1ccccc1CO/N=C/c1[nH]ncc1Br	-88.7	-9.1	-84.9*	0.6	2.2	x
Cc1ccccc1-c1c(C)oc2cc(O)ccc2c1=O	-2.9	-11.5	0.2	-0.4	4.5	-0.1
CC1=NN(c2ccccc2)C(=O)/C1=C\C=C\c1ccccc1	97.6*	-5.4	67.9	1.5	8.7	x
O=C(COc1ccccc1Cl)Nc1ccc(N2CCN(C(=O)c3ccccc3)CC2)cc1	18.4	x	13.7	x	x	x
O=C(CSc1nc2ccccc2c2nc3ccccc3n12)NCc1ccco1	103.3*	15.0	45.2	0.9	-30.4	-0.4
N#C/C(=C/c1ccccc1[N+](=O)[O-])c1nc(C2CC2)cs1	101.5*	3.7	43.9	-1.7	-3.6	-0.2
O=C(N/N=C/c1cccc2ccccc12)c1ccccc1Cl	23.4	x	9.8	x	x	x
Cc1ccc(C(=O)Nc2sc(C)c(-c3ccccc3)c2C(N)=O)cc1[N+](=O)[O-]	-83.4	x	-81.5*	0.1	-0.4	0.6
CCOc1cc(/C=N/Nc2ncnc(Cl)c2N)ccc1O	-4.5	1.8	5.2	0.8	-17.3	-0.1
O=C(c1cccc(F)c1)N1CCCC(C(=O)N2CCN(c3ccccc3)CC2)C1 (stereo not given)	-1.6	-9.5	-0.5	1.0	-23.7	x
O=C(NCCc1ccc(F)cc1)C(=O)Nc1cc2c3c(c1)CC(=O)N3CCC2	-21.9	x	-3.3	x	x	x
O=C(c1ccccc1)c1ccc2nc(-c3ccco3)c(-c3ccco3)nc2c1	88.8*	-6.5	19.2	0.7	7.6	-0.1
CC1CCCN(C(=O)C2CCN(S(=O)(=O)c3ccc4c(c3)CC(C)N4C(=O)C3CC3)CC2)C1 (stereo not given)	-75.5	x	-68.5*	x	x	x
COc1ccc(C(=O)C2CCCN(C(=O)c3cccs3)C2)cc1F (stereo not given)	9.4	-9.7	0.8	0.4	-4.2	1.6
CCn1nc(C(=O)OCC(=O)Nc2nc(-c3ccc(OC)cc3)cs2)c2ccccc2c1=O	77.0*	-12.8	39.9	1.0	-17.1	0.1
COc1ccc2c(c1)c(CCNNC(=O)C(C)(C)C)c(C)n2C(=O)c1ccc(Cl)cc1	0.2	x	6.3	x	x	x
Cc1ccc(-c2nnc(Cc3ccc(Cl)cc3)o2)cc1	23.9	x	20.5	0.8	-5.3	0.0
CCCN(CCC)C1CC(=O)N(Cc2ccccc2)C1=O (stereo not given)	-40.7	-5.8	u	2.1	-8.7	-0.3
Cc1c(C(=O)Nc2ccccc2)sc2ncn(CC(=O)N3CCCCC3)c(=O)c12	-7.2	x	-4.4	x	x	x
N#CCCS(=O)(=O)c1nnnn1-c1ccccc1	x	21.0	x	-6.7	38.4*	-0.2
O=C(NCCc1ccccc1)c1n[nH]c2ccccc12	59.4*	1.7	35.0	1.0	-18.2	0.0
COc1ccc(C2Nc3ccccc3C(=O)N2c2ccc(C)cc2)cc1COc1ccccn1 (stereo not given)	57.9*	-7.8	21.8	0.6	-8.2	0.8
Cc1ccc(S(=O)(=O)NCC(=O)N(CC(=O)NCC2CCCO2)Cc2ccc(Cl)cc2)cc1 (stereo not given)	51.6*	x	18.3	x	x	x
COc1cc2c(cc1OC)C(c1cccs1)N(C(=S)NC(C)C)CC2 (stereo not given)	90.6*	-10.1	54.7	0.2	-0.7	-0.1
Cc1oc(/C=N/NC(=O)CC2(C)OCCO2)cc1Br	-61.6	8.3	-53.2*	-1.2	-10.9	0.3
